# Source: PubChem BioAssay (NCATS)
# Records with an inconclusive call do not appear. A number with no mark means an inactive call. The source made the active and inactive calls. Calls come from the whole dose curve; as a rule, active = well fitted inhibition curve with a large enough effect; inconclusive = small, poorly fitted or top-dose-only effect; inactive = flat fitted curve, though single readings scatter.
# Molecular target: Calcium and integrin-binding protein 1 (Homo sapiens) (UniProt Q99828)
# Sequence (Q99828 whole entry, looked up): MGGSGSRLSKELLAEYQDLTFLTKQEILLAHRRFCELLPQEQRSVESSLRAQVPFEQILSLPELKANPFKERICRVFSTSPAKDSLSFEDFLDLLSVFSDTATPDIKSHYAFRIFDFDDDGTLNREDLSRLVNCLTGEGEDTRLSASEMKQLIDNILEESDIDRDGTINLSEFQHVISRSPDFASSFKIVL
# Assay: Primary qHTS for Identification of Calcium Integrin Binding Protein 1 (CIB1) Competitor (AID 1508620);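 note: GST tagged CIB1 binding a fluorescein labelled alphaIIb integrin peptide tracer; top concentration of the series differs between compounds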
# Conditions: CIB1-GST / FITC-alphaIIb peptide fluorescence polarization; series mostly up to 114 µM; activity change, negative = inhibition: at the top concentration
# Outline: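 Fluorescence polarization competition: CIB1-GST (1 uM final) preincubated with compound 15 min at room temperature, then FITC-labeled alphaIIb peptide (100 nM final) added for another 15 min. Polarization read at Ex 480/Em 540.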
# % is set by controls: 0 for no effect and ±100 for the full control effect.
SMILES,"activity change, negative = inhibition",Potency
COC(=O)[C@@H](O)[C@H]1[C@@]2(C)CC3(O)[C@@H](C(=O)[C@H]2O)[C@]24O[C@]25CC(=O)O[C@@H](c2ccoc2)[C@]5(C)CCC4[C@]13C (stereo partly specified),-8.07% [at 57.7 µM],
CC(C)(O)CC(CO)NC(=O)CC(O)CC(=O)Cc1ccccc1 (stereo unspecified),-15.6% [at 57.7 µM],
COC(=O)c1ccccc1O[C@@H]1O[C@H](CO)[C@@H](O)[C@H](O)[C@H]1O[C@@H]1O[C@@H](C)[C@H](O)[C@@H](O)[C@H]1O,0.69% [at 57.7 µM],
CCC(C)C(=O)OC1CC(O)C23C4OCC5(C(O)CC2C1(C)C(O)O4)C3C(=O)C(O)C1(C)C(O)(c2ccoc2)CC2OC251 (stereo unspecified),4.85% [at 30.2 µM],
O=C(Cc1ccc(-c2ccccc2)cc1)NC1CCC1,-2.41%,
C[C@@H]1CN(Cc2ncccn2)C[C@H]1c1nc2c(cnn2C2CCOCC2)c(=O)[nH]1,-8.54%,
CC(C)C[C@H](CC(=O)NO)C(=O)N[C@@H](Cc1ccc2ccccc2c1)C(=O)N[C@@H](C)C(=O)NCCN,0.248%,
CC(=O)O[C@@H]1c2c(C)coc2C(=O)[C@@]23O[C@@H]2CC[C@H](C)[C@@]13C,0.978%,
CCn1cc(NC(=S)Nc2cc(Cl)ccc2OC)c(C(N)=O)n1,-2.79%,
CC(C)c1nc(-c2ccc(NC(=O)Nc3cccc(C(F)(F)F)c3)c3ccccc23)c2c(N)nccn12,-1.24%,
CC(=O)C=C=C1C(C)(C)CC(O[C@@H]2O[C@H](CO)[C@@H](O)[C@H](O)[C@H]2O)CC1(C)O (stereo partly specified),3.62% [at 57.7 µM],
CC(=O)C1=CCC2C3CCC4CC(O[C@@H]5O[C@H](CO)[C@@H](O[C@@H]6O[C@@H](C)[C@H](O)[C@@H](O)[C@H]6O)[C@H](O)[C@H]5O[C@@H]5O[C@H](CO)[C@@H](O)[C@H](O)[C@H]5O)CCC4(C)C3CCC12C (stereo partly specified),3.17% [at 30.2 µM],
CC1(C)CCC2(C(=O)OC3OCC(O)C(O)C3O)CCC3(C)C(=CCC4C5(C)CC(O)C(OC6OC(COC7OCC(O)C(O)C7O)C(O)C(O)C6O)C(C)(C)C5CCC43C)C2C1 (stereo unspecified),-1.91% [at 30.2 µM],
CC1COC2(OC3CC4C5CC(O[C@@H]6O[C@H](C)[C@@H](O[C@@H]7O[C@@H](C)[C@H](O)[C@@H](O)[C@H]7O)[C@H](O)[C@H]6O)C6CC(O)CCC6(C)C5CCC4(C)C3C2C)C(O)C1 (stereo partly specified),5.29% [at 30.2 µM],
Cc1nc(NC(=O)N2CCCC2C(N)=O)sc1-c1csc(C(C)(C)C)n1 (stereo unspecified),0.193%,
C=C1[C@H](OC(C)=O)[C@H]2[C@@H](OC(C)=O)[C@](C)(OC(C)=O)C[C@]2(OC(C)=O)C(=O)[C@H](C)/C=C/C(C)(C)C(=O)[C@H](OC(=O)C(C)CC)[C@H]1OC(C)=O (stereo partly specified),4.57% [at 30.2 µM],

SMILES,"activity change, negative = inhibition",Potency
COc1c(/C=C/C(C)(C)O)ccc2c1C(=O)OCc1cc(C)cc(O)c1O2,-3.4% [at 57.7 µM],
NC(=O)[C@H]1CCS[C@@H]2C[C@]3(CCCN3C(=O)Cc3ccc(NC(=O)COc4ccc(Cl)cc4Cl)cc3)C(=O)N12,,inactive
COc1ccc([C@@H]2OC[C@H]3[C@@H]2CO[C@@H]3c2ccc(OC3OC(CO)C(O)C(O)C3O)c(OC)c2)cc1OC (stereo partly specified),-1.55% [at 57.7 µM],
C=C1CC2C(C)(CCC(=O)O)C(C(C)(C)O)CCC2(C)C2C(=O)OC(C)(C(=O)OC)C(=O)C12C (stereo unspecified),3.24% [at 57.7 µM],
C/C=C/C=C/C(O)=C1\C(O)=C(C)C(=O)[C@@]2(C)OC(=O)[C@@](C)(NC(=O)/C=C/C(=O)O)[C@@H]12,-5.19% [at 57.7 µM],
CCOC(=O)Nc1cc(-c2ccc(C)c(NS(C)(=O)=O)c2)nn2c(C)nnc12,1.06%,
Cc1cccc2c1NC(=O)C2(c1ccc(O)cc1)c1ccc(O)cc1,-1.02%,
C[C@H]1O[C@@H](O[C@H]2CC[C@@]3(C)C(CC[C@]4(C)C3CC=C3C5CC(C)(C)CC[C@]5(C(=O)O)CC[C@]34C(=O)O)C2(C)C)[C@H](O)[C@@H](O)[C@@H]1O (stereo partly specified),-5.65% [at 30.2 µM],
CC1CCC2(C=O)C(CO)=CCCC2C1(C)CC(=O)O (stereo unspecified),5%,
COc1ccccc1NC(=O)OCC1CCN(C(=O)OC(C)(C)C)CC1,1.52%,
CC/C=C\[C@H](O)[C@H](O)C1=C(C)C(=O)[C@]2(O1)C(=O)N[C@@](OC)(C(=O)c1ccccc1)[C@@H]2O,0.43% [at 57.7 µM],
COc1nc2sc(C(=O)NC3CC3)c(N)c2c(C)c1Cl,-7.8%,
CC(O)(CC(=O)O)CC(=O)OCc1ccc(O[C@@H]2O[C@H](CO)[C@@H](O)[C@H](O)[C@H]2O)cc1 (stereo partly specified),4.09% [at 57.7 µM],
Cc1ccc(C)c(OCCn2cc(C(=O)O)c3ccccc32)c1,2.25%,
CC(C)(O[C@@H]1O[C@H](CO)[C@@H](O)[C@H](O)[C@H]1O)C(OC(=O)/C=C\c1ccc(O)cc1)C(=O)OCc1ccc(O[C@@H]2O[C@H](CO)[C@@H](O)[C@H](O)[C@H]2O)cc1 (stereo partly specified),2.26% [at 30.2 µM],
